Compounds without any hit were thinned out: in the full panel of roughly 83,000, 20% have a hit.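 Method: cells in 96-well plates; compound added at one concentration; 48 h incubation; percent growth measured; values under 10 scored active.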 Calls of active or inactive are those of the source.

This test has as its system OVCAR-4 ovarian. The test is described as follows: NCI-60 one-dose screen, 48 h (100 = growth as untreated, 0 = no growth, -100 = all killed). The note with it: 10 µM unless noted. As to the method: Growth inhibition of the OVCAR-4 human tumor cell line is measured as a screen for anti-cancer activity. Cells are grown in 96 well plates and exposed to the test compound for 48 hours. Compounds are tested at a single concentration, which is 10^-5 M for most compounds. The reported endpoint is percent growth (GI% or GIPRCNT), where numbers from 0 - 100% represent growth inhibition, and numbers from -100% - 0 represent cell death. For example, a value of 40 represents 60% growth inhibition. A value of 0 means no net growth occurred over the course of the experiment. A value of -40 indicates 40% of cells at the beginning of the experiment died by the end of the experiment. A value of -100 means all cells are dead at the end of the experiment.
NCI-60 Human Tumor Cell Lines Screen was performed using the standard one-dose NCI protocol, which is described in more detail at https://dtp.cancer.gov/discovery_development/nci-60/default.htm.
Compounds with GIPRCNT values below 10 were considered active. Activity score was based on GIPRCNT using the following formula: […]
Score is 0 for GIPRCNT values of 100 or above, 50 for GIPRCNT values of 0, and 100 for GIPRCNT values of -100.
Consider `CS(=O)(=O)Nc1cc(-c2ccc3ncnc(Nc4c(Cl)ccc5c4OCO5)c3c2)cnc1Cl`, for which the growth was 8.29% (active).

For `CN(C)CCCC1(c2ccc(F)cc2)OCc2cc(-c3cncc4ccccc34)ccc21` (stereo not given), the growth was 43.9% (inactive).

As to `Cc1ccc(-n2c(=S)[nH]c3sc4c(c3c2=O)CCC(=O)C4)cc1`, the growth is 69.3% (inactive).

For `CCOC(=O)C1=NN(c2ccccc2)C(=O)/C1=C\N1C(=O)CC(=O)NC1=S`, the growth was 52.7% (inactive).

For the molecule `Clc1ccc(Nc2nnc(COc3ccccc3)c3ccccc23)cc1`, the growth was 18.1% (inactive).

For the molecule `CCc1ccc(Oc2cn[nH]c2-c2ccc(OCCc3ccc(F)cc3)cc2O)cc1`, the growth was 89.5% (inactive).

As to `CCCCOC(=O)OCc1cc(=O)c(O)co1`, the growth was 104% (inactive).

With `C=CC(=O)NCc1ccc(Nc2nccc(-c3ccc(N4CCCC4)c(C#N)c3)n2)cc1`, the growth is 16.2% (inactive).

Consider `Cc1ccc(CNc2ccc(Cl)cc2NCc2ccc(C)c(O)c2)cc1O`, for which the growth was 27.8% (inactive).

In the case of `COc1ccc(-c2nnc3n(C)c(=O)c4ccccc4n23)cc1N`, the growth is 59.3% (inactive).

`Cc1ccc(-c2csc(NC(=O)CN3CCN(c4cc5c(cc4F)c(=O)c(C(=O)O)cn5C4CC4)CC3)n2)cc1`: the growth was 20.8% (inactive).

For the molecule `COc1ccccc1Nc1nc2c(s1)C1=CC[C@H]3[C@@H]4CC[C@H]([C@H](C)CCCC(C)C)[C@@]4(C)CC[C@@H]3[C@@]1(C)CC2`, the growth was 99.8% (inactive).

As for `CCSc1nc(NC)c2cc(-c3ccc(C(F)(F)F)cc3)ccc2n1`, the growth is 96.2% (inactive).

For the molecule `COc1ccc2cc(-c3ccc(NC(C)=O)c(=O)o3)ccc2c1`, the growth is 101% (inactive).

Take `COc1ccc(CC(C#N)c2cc3ccccc3[nH]2)cc1` (stereo not given): the growth was 95.4% (inactive).

Turning to `O=C1/C(=C/c2ccc(Cl)cc2)COc2ccc(O)cc21`, the growth is 84% (inactive).

With `O=C(Nc1nc2ccc(F)cc2s1)c1cccnc1Nc1ccc(Cl)cc1`, the growth is -13.1% (active).

Regarding `CC1(c2ccccc2O)NN=C(/N=C/c2cccc([N+](=O)[O-])c2)N1C(Cc1c[nH]c2ccccc12)C(=O)O` (stereo not given), the growth is 90.2% (inactive).

For `CN1C(=O)/C(=C/c2cn(-c3ccccc3)nc2-c2ccccc2)SC1=S`, the growth was 106% (inactive).

With `O=C1c2cccc3cccc(c23)C(=O)N1N1C(=O)c2cccc3c(N4CCOCC4)ccc(c23)C1=O`, the growth was 108% (inactive).

On to `COc1ccc(/C=C2\COc3ccc(O)c(O)c3C2=O)cc1`, for which the growth is 48.4% (inactive).

Turning to `O=C(c1ccc(-c2nc(CSc3nc4ccccc4s3)no2)cc1)N1CCSCC1`, the growth is 69.5% (inactive).

With `O=[N+]([O-])c1ccc(-c2nc(N3CCOCC3)c3c4c(sc3n2)CCCC4)cc1`, the growth is 92.2% (inactive).

As to `O=C(/C=C/c1cccs1)c1ccc(Cl)nc1`, the growth is 104% (inactive).

On to `Nc1ncnc2c1N=C(c1ccc(Cl)cc1)CC(c1ccc3c(c1)OCO3)N2` (stereo not given), for which the growth was 98.6% (inactive).

For the molecule `CS(=O)(=O)Nc1cc(-c2ccc3ncnc(Nc4ccc5c(cnn5Cc5ccccn5)c4)c3c2)cnc1Cl`, the growth is 91.5% (inactive).

Regarding `Oc1c(Cl)cc(Cl)c2ccc(Cn3cc(-c4cc(F)cc(F)c4)nn3)nc12`, the growth is 56% (inactive).

In the case of `CC(=O)Nc1nc2ccc(NS(=O)(=O)c3cccc4c(N(C)C)cccc34)cc2[nH]1`, the growth is 76.9% (inactive).

On to `COC(C(=O)[C@@H](O)[C@@H](C)O)[C@@H]1Cc2cc3cc(O[C@H]4C[C@@H](O[C@H]5C[C@@H](O)[C@H](O)C(C)O5)[C@H](O)C(C)O4)c(C)c(O)c3c(O)c2C(=O)[C@H]1O[C@H]1C[C@@H](O[C@H]2C[C@@H](O[C@H]3C[C@@H](O)[C@H](OC)C(C)O3)[C@@H](O)C(C)O2)[C@H](O)C(C)O1` (stereo not given in full), for which the growth is 11.8% (inactive).

Regarding `O=C1/C(=C/c2ccc(F)cc2)COc2ccc(O)cc21`, the growth was 93.4% (inactive).

As to `CN(C)CC(=O)Nc1ccc2ncnc(Nc3ccc(Oc4cccc(C(F)(F)F)c4)c(Cl)c3)c2c1`, the growth is 51.5% (inactive).

For the molecule `CCc1n(Cc2ccc3ccccc3c2)cc[n+]1Cc1ccc2ccccc2c1`, the growth was 2.44% (active).

Take `CNC(=O)c1c(NC(=O)c2ccc(C(F)(F)F)cc2)sc2c1CCC(=O)C2`: the growth is -81.5% (active).

With `O=C(/C=C(/C=C/c1cccc2[nH]ccc12)OB(F)F)/C=C/c1cccc2[nH]ccc12`, the growth was 11.5% (inactive).

As for `CN(C)CCCC1(c2ccc(F)cc2)OCc2cc(-c3cccc4[nH]ccc34)ccc21` (stereo not given), the growth is 30.9% (inactive).

Consider `O=C1N(Cc2ccccc2Cl)c2ccccc2C12NN=C(c1cccc(Cl)c1)S2` (stereo not given), for which the growth was -13.9% (active).

`C=C1C(=O)O[C@H]2[C@H]1CC/C(COC(=O)N[C@H]1C[C@H](O[C@H]3C[C@](O)(C(=O)CO)Cc4c(O)c5c(c(O)c43)C(=O)c3c(OC)cccc3C5=O)O[C@@H](C)[C@H]1O)=C\CC[C@@]1(C)O[C@@H]21`: the growth was 62.5% (inactive).

In the case of `COC(=O)c1n[nH]c2ccc3nc(-c4cn[nH]c4C(F)(F)F)c4c(c3c12)CCCC4`, the growth was 62.5% (inactive).

`C/C(=N/O)c1ccc(F)cc1`: the growth is 95.3% (inactive).

With `O=C(OCc1ccc2cccc(O)c2n1)N1CCN(C(=O)c2cc3cc(F)ccc3[nH]2)CC1`, the growth is -71.8% (active).

For the origin of these results see PubChem BioAssay (NCI).
